Data: PubChem BioAssay (EPA / NIEHS)
Values joined by “and” are separate entries in the source; they are usually repeats but may differ in a detail not shown here. Equal values may be shown once. The source holds several records for some structures; these can differ, active in one and inactive in another. Active and inactive are the calls of the source. Rule for the calls: active = hit-call score of the fitted dose curve at least 0.9, where 1 is the maximum; inactive = score below 0.9.

Columns and labels:
[1] = read-out: Matrix Metallopeptidase 3 (MMP3), MMP3 (gene 4314); assay: BSK_BF4T_MMP3: BioMAP Diversity Plus: BF4T Assay for Matrix Metallopeptidase 3 (MMP3) Biomarker Activity (AID 2284271); conditions: primary human bronchial epithelial cells with fibroblasts
How it was run: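 MMP-3 level read by ELISA after 24 h chemical exposure of bronchial epithelial cell/dermal fibroblast co-cultures, fitted upward relative to DMSO. Parallel cultures stained with 0.1% SRB after TCA fixation gauge overt cytotoxicity.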

[2] = read-out: Tissue plasminogen activator (tPA), PLAT (gene 5327); assay: BSK_BF4T_tPA: BioMAP Diversity Plus: BF4T Assay for Tissue plasminogen activator (tPA) Biomarker Activity (AID 2284272); conditions: primary human bronchial epithelial cells with fibroblasts
How it was run: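 tPA level quantified by ELISA at 24 h post-treatment in bronchial epithelial/dermal fibroblast co-cultures, gain of signal scored against DMSO baseline. Parallel cultures stained with 0.1% SRB (560 nm) to flag overt cytotoxicity.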

[3] = read-out: Plasminogen Activator Inhibitor-1 (PAI1), SERPINE1 (gene 5054); assay: BSK_BF4T_PAI1: BioMAP Diversity Plus: BF4T Assay for Plasminogen Activator Inhibitor-1 (PAI1) Biomarker Activity (AID 2284273); conditions: primary human bronchial epithelial cells with fibroblasts
How it was run: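 PAI-1 levels quantified by ELISA 24 h post-dosing in bronchial epithelial cell plus dermal fibroblast cultures. Signal gain referenced to DMSO baseline. Sulforhodamine B total-protein staining of parallel wells checked cytotoxicity.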

[4] = BSK_BF4T_SRB: Viability Assessment in the BioMAP Diversity Plus: BF4T Assay (AID 2284274); conditions: primary human bronchial epithelial cells with fibroblasts
How it was run: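 Cytotoxicity measured as total protein: cells fixed with 10% TCA, stained with 0.1% SRB, read at 560 nm. Bronchial epithelial/dermal fibroblast co-culture, 24 h after dosing, with positive-direction fitting relative to DMSO.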

[5] = read-out: urokinase Plasminogen Activator (uPA), PLAU (gene 5328); assay: BSK_BF4T_uPA: BioMAP Diversity Plus: BF4T Assay for urokinase Plasminogen Activator (uPA) Biomarker Activity (AID 2284275); conditions: primary human bronchial epithelial cells with fibroblasts
How it was run: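 uPA levels measured by ELISA at 24 hours in BF4T cultures (bronchial epithelial cells plus dermal fibroblasts) and compared with DMSO; cytotoxicity tracked in parallel cultures by sulforhodamine B staining.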

[6] = read-out: Matrix Metallopeptidase 9 (MMP9), MMP9 (gene 4318); assay: BSK_BF4T_MMP9: BioMAP Diversity Plus: BF4T Assay for Matrix Metallopeptidase 9 (MMP9) Biomarker Activity (AID 2284276); conditions: primary human bronchial epithelial cells with fibroblasts
Protocol: BSK_BF4T is a cell-based, multiplexed-readout assay that uses bronchial epithelial cells and dermal fibroblasts, a human vascular primary cell, with measurements taken at 24 hours after chemical dosing in a microplate: 96-well plate.BSK_BF4T_MMP9 is an assay component measured in the BSK_BF4T assay. It measures MMP-9 antibody related to regulation of gene expression using ELISA technology.Data from the assay component BSK_BF4T_MMP9 was analyzed at the endpoint, BSK_BF4T_MMP9, in the positive analysis fitting direction relative to DMSO as the negative control and baseline of activity. Using a type of binding reporter, gain or loss-of-signal activity can be used to understand protein changes. To generalize the intended target to other relatable targets, this assay endpoint is annotated to the 'protease' intended target family, where the subfamily is 'matrix metalloproteinase'.
(§1) The levels of cell surface (or secreted, indicated by the prefix "s") biomarker endpoints were measured by ELISA. Overt cytotoxicity to cells in confluent adherent cultures (all systems other than the BT system) was assessed by measuring total protein levels using sulforhodamine B (SRB) staining in parallel cultures at the time of biomarker measurements, indicated as SRB endpoints. For proliferation assays for adherent cell types, individual cell types are cultured at sub-confluence and relative cell numbers quantified by SRB staining at time points optimized for each system (48 h: 3C and CASM3C systems; 72 h: BT and HDF3CGF systems; 96 h: SAg system). SRB was performed by staining cells with 0.1% SRB after fixation with 10% TCA and reading wells at 560 nm.Viability and proliferation of PBMC (T cells) was quantified by Alamar Blue reduction for the SAg and BT systems. For PBMC viability (referred to as PBMC Cytotoxicity within the assay endpoint names), cells were plated (75,000/well in a 96-well plate) and then chemical samples added for 1 h before addition of activators, SEB and TSST-1 (20 ng/mL final concentration each). Cells were incubated for 90 h. Then, Alamar Blue (20 uL/well) (Invitrogen, Cat DAL1100) was added for 6 h, and the plates were read with a fluorescence microplate reader at 546/580 nm (excitation/emission). For PBMC proliferation, cells were plated and activated as above but incubated for only 16 h prior to addition of Alamar Blue. Plates were read after 6 h.

[7] = read-out: Interleukin-8 (IL8), CXCL8 (gene 3576); assay: BSK_IMphg_IL8: BioMAP Diversity Plus: IMphg Assay for Interleukin-8 (IL8) Biomarker Activity (AID 2284277); conditions: primary human endothelial cells with macrophages
Protocol: BSK_IMphg is a cell-based, multiplexed-readout assay that uses venular endothelial cells and macrophages, a human vascular primary cell, with measurements taken at 24 hours after chemical dosing in a microplate: 96-well plate.BSK_IMphg_IL8 is an assay component measured in the BSK_IMphg assay. It measures IL-8 antibody related to regulation of gene expression using ELISA technology.Data from the assay component BSK_IMphg_IL8 was analyzed at the endpoint, BSK_IMphg_IL8, in the positive analysis fitting direction relative to DMSO as the negative control and baseline of activity. Using a type of binding reporter, gain or loss-of-signal activity can be used to understand protein changes. To generalize the intended target to other relatable targets, this assay endpoint is annotated to the 'cytokine' intended target family, where the subfamily is 'interleukins'.
as §1

[8] = read-out: Intercellular Adhesion Molecule 1 (ICAM1), ICAM1 (gene 3383); assay: BSK_BE3C_ICAM1: BioMAP Diversity Plus: BE3C Assay for Intercellular Adhesion Molecule 1 (ICAM1) Biomarker Activity (AID 2284278); conditions: primary human bronchial epithelial cells
How it was run: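 hu bronchial epithelial primary cells, 24 h cpd exposure, ICAM-1 ELISA; gain-of-signal fit vs DMSO baseline.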

[9] = read-out: Interferon-inducible T-cell alpha chemoattractant (ITAC), CXCL11 (gene 6373); assay: BSK_BE3C_ITAC: BioMAP Diversity Plus: BE3C Assay for Interferon-inducible T-cell alpha chemoattractant (ITAC) Biomarker Activity (AID 2284279); conditions: primary human bronchial epithelial cells
How it was run: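 ELISA read-out of I-TAC after 24 h chemical dosing of human lung primary bronchial epithelial cells; gain-of-signal fit vs DMSO baseline. Parallel SRB total-protein staining (0.1% SRB, 10% TCA fixation, 560 nm) assessed cytotoxicity.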

[10] = read-out: Interleukin-8 (IL8), CXCL8 (gene 3576); assay: BSK_BE3C_IL8: BioMAP Diversity Plus: BE3C Assay for Interleukin-8 (IL8) Biomarker Activity (AID 2284280); conditions: primary human bronchial epithelial cells
How it was run: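 Primary human bronchial epithelial cells (BE3C system) were exposed to test chemical for 24 h, and IL-8 levels were then measured by ELISA. Activity was fitted in the positive (gain-of-signal) direction against a DMSO negative-control baseline.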

C=C(F)C(=O)OC(C(F)(F)F)C(F)(F)F
outcome [1]: inactive
outcome [2]: inactive
outcome [3]: inactive
outcome [4]: inactive
outcome [5]: inactive
outcome [6]: inactive
outcome [7]: inactive
outcome [8]: inactive
outcome [9]: inactive
outcome [10]: inactive

CCCO[Si](OCCC)(OCCC)OCCC
outcome [8]: inactive
outcome [9]: inactive
outcome [10]: inactive

O=C(O)C(F)(F)OC(F)(F)C(F)(F)OC(F)(F)C(F)(F)C(F)(F)C(F)(F)F
AC50 [1]: 12.9 µM (active) and 17.8 µM (active)
outcome [2]: inactive
outcome [3]: inactive
outcome [4]: inactive
outcome [5]: inactive
outcome [6]: inactive
outcome [7]: inactive
outcome [8]: inactive
AC50 [9]: 7.77 µM (active) and 7.6 µM (active)
outcome [10]: inactive

CCCCN(CCO)CCO
outcome [8]: inactive
outcome [9]: inactive
outcome [10]: inactive

C=C(C)C(=O)OCCC(F)(F)C(F)(F)C(F)(F)C(F)(F)C(F)(F)C(F)(F)C(F)(F)C(F)(F)F
outcome [1]: inactive
outcome [2]: inactive
outcome [3]: inactive
outcome [4]: inactive
outcome [5]: inactive
outcome [6]: inactive
outcome [7]: inactive
outcome [8]: inactive
outcome [9]: inactive
outcome [10]: inactive

O=S(=O)(O)C(F)(F)C(F)(F)OC(F)(F)C(F)(F)F
AC50 [1]: 36.9 µM (active)
outcome [1]: inactive
outcome [2]: inactive
outcome [3]: inactive
outcome [4]: inactive
outcome [5]: inactive
outcome [6]: inactive
AC50 [7]: 41.7 µM (active)
outcome [7]: inactive
outcome [8]: inactive
outcome [9]: inactive
outcome [10]: inactive

CC(C)CCCC(C)(C)O
outcome [8]: inactive
outcome [9]: inactive
outcome [10]: inactive

CC(=O)c1ccc(C)cc1
outcome [8]: inactive
outcome [9]: inactive
outcome [10]: inactive

c1ccc(OCCOc2ccccc2)cc1
outcome [8]: inactive
outcome [9]: inactive
outcome [10]: inactive

O=C(O)C(F)(F)C(F)(F)C(F)(F)C(F)(F)C(F)(F)C(F)(F)C(F)(F)C(F)F
outcome [1]: inactive
AC50 [2]: 4.37 µM (active) and 2.45 µM (active)
AC50 [3]: 2.94 µM (active) and 2.8 µM (active)
outcome [4]: inactive
outcome [5]: inactive
outcome [6]: inactive
outcome [7]: inactive
outcome [8]: inactive
outcome [9]: inactive
outcome [10]: inactive

OCC(F)(OC(F)(F)C(F)(OC(F)(F)C(F)(F)C(F)(F)F)C(F)(F)F)C(F)(F)F (stereo not given)
outcome [1]: inactive
AC50 [2]: 4.28 µM (active)
outcome [2]: inactive
outcome [3]: inactive
outcome [4]: inactive
outcome [5]: inactive
outcome [6]: inactive
outcome [7]: inactive
outcome [8]: inactive
AC50 [9]: 5.2 µM (active)
outcome [9]: inactive
outcome [10]: inactive

CCn1cc(C(=O)O)c(=O)c2ccc(C)nc21
outcome [8]: inactive
outcome [9]: inactive
outcome [10]: inactive

CC(C)(CO)CO
outcome [8]: inactive
outcome [9]: inactive
outcome [10]: inactive
